# CYP2C19 act: increases human CYP2C19 enzyme activity. recombinant CYP2C19, luciferin-H EGE luminescence; stronger effect = higher value; 0 = fully inhibited enzyme, 1 = untreated enzyme. activation factor at 5 µM. 96,000 tested, under 10 active. AID 1025;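 active = activation factor of at least 2 at 5 µM in the primary screen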;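 also: 0 = wells with 2.5 mM tranylcypromine and 1 = vehicle-only wells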
# CYP2C19 inh: human CYP2C19 inhibition. CYP2C19 Supersomes, luciferin-H EGE luminescence, 30 min. inhibition, % at 5 µM. hit rate 21% among 96,000. P33261;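 active = CYP2C19 inhibition above a set limit at 5 µM in the primary screen, cut at about 50% in these data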;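 also: plate controls were negative control wells for no effect and 2.5 mM tranylcypromine positive control for full effect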
# CYP2C9 activ: CYP2C9 (human) activation | P11712 | recombinant CYP2C9, luciferin-H conversion, luminescence; stronger effect = higher value; factor 1 = untreated enzyme, 0 = blocked | activation factor at 5 µM | hit rate 1.4% among 96,000;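 active = activation factor of 2 or more for CYP2C9 at a 5 µM dose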;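 also: 0 = sulfaphenazole-blocked wells and 1 = vehicle-only wells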
# PLAP act: human PLAP activation | hit rate 1.2% among 96,000 | activation fold at 20 µM | P05187 | purified PLAP enzyme, luminescent substrate read-out; stronger effect = higher value; in the data active = activation fold above about 2
# Target sequence (P05187 whole entry, looked up): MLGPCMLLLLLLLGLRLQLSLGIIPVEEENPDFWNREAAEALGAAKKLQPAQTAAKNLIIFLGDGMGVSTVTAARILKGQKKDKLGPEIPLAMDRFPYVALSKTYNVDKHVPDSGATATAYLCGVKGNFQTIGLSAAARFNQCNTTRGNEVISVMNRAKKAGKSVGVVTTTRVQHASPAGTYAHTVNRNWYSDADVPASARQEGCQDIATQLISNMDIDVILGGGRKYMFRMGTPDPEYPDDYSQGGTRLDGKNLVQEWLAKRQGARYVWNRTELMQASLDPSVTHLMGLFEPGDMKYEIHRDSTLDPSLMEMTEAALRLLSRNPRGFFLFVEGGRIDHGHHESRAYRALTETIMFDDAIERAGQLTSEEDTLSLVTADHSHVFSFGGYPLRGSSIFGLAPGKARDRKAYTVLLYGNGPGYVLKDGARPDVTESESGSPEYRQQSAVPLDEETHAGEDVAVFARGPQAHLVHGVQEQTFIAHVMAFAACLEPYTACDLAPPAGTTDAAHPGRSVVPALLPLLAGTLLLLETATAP
# CYP2C9 inh: inhibitors of human CYP2C9; CYP2C9 Supersomes, luciferin-H conversion, luminescence; inhibition, % at 5 µM; hit rate 20% among 96,000;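 active = blocking of liver enzyme CYP2C9 beyond about 50% at 5 µM, limit read from the data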
# Active calls of the source: *. Rows were chosen to be rich in hits. Some 31% of all compounds tested hit in one or more screens of this group.
SMILES,CYP2C19 act,CYP2C19 inh,CYP2C9 activ,PLAP act,CYP2C9 inh
COc1ccccc1C1NC(=O)CS1 (configuration not stated),1,-5,1.1,1.1,-11
O=C(Cn1cnc2ccccc2c1=O)NC1CCCc2ccccc21 (configuration not stated),1,0,1,1.1,4
COc1ccc(C(=O)NC(C)(C)C)cc1S(=O)(=O)N1CCCC1,0.9,10,0.5,1,53*
COc1cccc2sc(N(C)c3ccccc3)nc12,0.2,78*,0.9,1.1,10
CCN1CCc2c(sc3c2c(NCc2ccco2)nc2nnnn23)C1,0.6,42,0.5,1.5,53*
CSc1nc(NC(C)=O)nc(C)c1Cl,1,-4,1,0.9,4
O=C(Nc1ccc2c(c1)OCO2)N1CCN(c2ncccn2)CC1,0.5,46,0.7,0.9,29
CC(=O)NC(Cc1ccccc1)C(=O)NC1CCN(C(=O)NC2CCCCC2)CC1 (configuration not stated),1.1,-8,1.1,1.6,-5
Cc1ccccc1-c1nc(CN2CCC(C(=O)NCCCN3CC(C)CC(C)C3)CC2)c(C)o1 (configuration not stated),1.1,-12,1.1,2*,-9
O=C1NC2(CCCCCC2)Cc2ccccc21,0.6,44,1.1,0.8,-12
Cc1nc2cncc(Br)c2n1C,1,-4,1,0.9,-3
Cn1c2ccccc2c2cc(C(=O)OCC(=O)N3CC(=O)Nc4ccccc43)sc21,0.1,86*,2*,1.1,-104
O=C(CN1CCC(NC(=O)c2ccc(F)cc2)CC1)NCc1ccccc1F,1,2,1,0.9,5
COc1ccc(N(C(=O)Cc2cccs2)C(C(=O)NC2CCCCC2)c2cccn2C)cc1 (configuration not stated),1,3,1.1,0.8,-8
CCC(C)NS(=O)(=O)c1ccc(NS(C)(=O)=O)cc1 (configuration not stated),1,1,1.1,1,-10
Cc1cc(NC(=O)CN2CCC(n3nnc4cc(C(F)(F)F)ccc43)CC2)no1,0.2,78*,0.1,1.1,86*
Cc1cc(C)n(-c2ccc(C(=O)NC(C)C)cc2)n1,1,-3,1,1,-5
Cc1cc(C)c2cc(C#N)c(NCCOC(=O)c3ccccc3C)nc2c1,0.4,62*,0.3,1.2,68*
COC(=O)C1=C(C)N(c2cccc(C)c2)C(=O)/C1=C\c1cccs1,0.5,48,0.5,0.9,50*
COC(=O)c1ccc(COc2ccc(-c3nn[nH]n3)cc2)cc1,0.7,30,0.6,1,39
CC(CCc1ccco1)NC(=O)Nc1cccc(F)c1 (configuration not stated),0.2,84*,0.2,1.3,83*
O=C(Nn1c(O)c(C=C2N=c3ccccc3=N2)sc1=S)c1cccc(Cl)c1,1,2,0.9,1,15
CC(C)(C)SCCNC(=O)CSCc1ccc([N+](=O)[O-])cc1,1,-1,0.8,1.1,24
CCNc1nc(N)c(C(=O)c2ccc(Cl)s2)s1,0.2,83*,0.5,1,54*
COc1ccccc1NC(=S)NNC(=O)c1nn(C)c(C)c1Cl,0.7,29,0.9,2.1*,10
SMILES,CYP2C19 act,CYP2C19 inh,CYP2C9 activ,PLAP act,CYP2C9 inh
Cc1cc(NC(=O)CSc2nnc(COc3ccccc3)n2Cc2ccco2)no1,1,-2,0.6,0,38
O=C(Cn1nnc2c(cnn2-c2ccccc2)c1=O)N1CCN(c2ccccc2F)CC1,1.2,-17,1,1.4,2
Cc1nc2nc(C)c(CCC(=O)N3CCOCC3)c(C)n2n1,1,0,0.9,1,10
COc1ccc(CSc2nnc(C)n2N)cc1Br,0.6,38,1,0.9,-1
O=C(NC1CCCC1)C(c1cccs1)N(C(=O)c1ccco1)c1ccc2c(c1)OCCO2 (configuration not stated),0.2,80*,0.2,1.1,78*
COc1ccc(NC(=O)C(c2ccc(OC)cc2)N(C)C(=O)CNC(C)=O)cc1 (configuration not stated),1.2,-17,1.2,1.3,-16
Cc1ccc(C)c(N2CCN(C(=O)Cn3c(=O)[nH]c4ccsc4c3=O)CC2)c1,0.7,35,0.5,1.2,53*
O=C(c1ccco1)[C@@H]1[C@@H]2C(=O)N(c3ccccc3)C(=O)[C@@H]2C2c3ccccc3C=CN21 (some centres not stated),1.1,-7,0.8,1.3,22
O=C(CSc1nccn1-c1ccc(Cl)cc1)NCc1ccc2c(c1)OCO2,0,100*,0,0.8,98*
CC1(C)Cc2c(c(=S)nc(-c3ccccc3)n2CCO)CO1,0.9,8,1.2,1.2,-22
Cc1ccc(OCC(=O)Nc2cccc3nsnc23)c(C)c1,0.3,74*,0.9,1,8
Cc1noc(C)c1CSc1cc(C)c2ccccc2n1,0.1,86*,0.5,1.1,55*

# Screens from PubChem BioAssay.
